# From PMC10726135, “HNF4α isoforms regulate the circadian balance between carbohydrate and lipid metabolism in the liver”
# The full ranking holds about 18,000 sequences; the median of “log2 normalized intensity” is about 0.39, and the highest 2% start at about 6.6. This excerpt belongs to a sample that is enriched for the highest values.
# Target: T1, HNF4alpha2 (COS-7 nuclear extract) (Homo sapiens, UniProt P41235 1-474)
# T1 sequence: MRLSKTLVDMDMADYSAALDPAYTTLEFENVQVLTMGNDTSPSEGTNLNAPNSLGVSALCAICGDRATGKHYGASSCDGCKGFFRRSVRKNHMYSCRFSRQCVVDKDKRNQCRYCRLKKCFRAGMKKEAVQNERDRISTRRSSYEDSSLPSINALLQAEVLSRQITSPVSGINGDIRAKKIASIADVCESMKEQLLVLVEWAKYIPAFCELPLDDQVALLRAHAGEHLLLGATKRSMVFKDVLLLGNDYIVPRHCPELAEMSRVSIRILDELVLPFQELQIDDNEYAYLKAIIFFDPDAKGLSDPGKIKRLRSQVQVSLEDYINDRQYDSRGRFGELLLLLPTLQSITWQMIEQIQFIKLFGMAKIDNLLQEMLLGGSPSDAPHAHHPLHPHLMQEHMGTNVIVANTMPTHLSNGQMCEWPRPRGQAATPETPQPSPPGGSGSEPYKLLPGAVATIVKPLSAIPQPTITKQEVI
# Assay: protein-binding microarray; COS-7 nuclear extract on double-stranded Agilent 4x180k PBM; binding buffer, salt, pH and temperature not given in the material; high values mean tight binding
# Conditions: chain copies: 2; label: 3' end of strand 1 on the slide; dsDNA, one strand shown
# Summary of the method: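 Binding signal is the background-corrected, normalized gProcessedSignal calculated by Agilent software. It was measured by applying nuclear extracts of COS-7 cells transiently transfected with a human HNF4α isoform expression vector to a custom Agilent SurePrint G3 4x180k array of ~44,000 double-stranded ~60-nt test sequences in quadruplicate, then imaging bound HNF4α on an Agilent G2565CA scanner at 2-µm resolution.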
row,Sequence,binding signal
1,AGAAGTTGGACTTTGTACATTCCAAATACGGCCTAGGGAGATTAGAGTATCGGTCGA,6.88 log2 normalized intensity
2,GGTGTTAAAATAACGACCTTTGGGCTAAAAGCCTAGGGAGATTAGAGTATCGGTCGA,3.81 log2 normalized intensity
3,ATCTCCAGATAAGACTTTGGACTTTGGACCGCCTAGGGAGATTAGAGTATCGGTCGA,11.6 log2 normalized intensity
4,CCATATCACATTTTAAGGTCTGGCATTCTTGCCTAGGGAGATTAGAGTATCGGTCGA,1.37 log2 normalized intensity
5,CCTGTTTGACCTTCGAACCCTTGCCATTTAGCCTAGGGAGATTAGAGTATCGGTCGA,7.04 log2 normalized intensity
6,GTCAAACTTTGGACCCACTGCAGGATTGGAGCCTAGGGAGATTAGAGTATCGGTCGA,3.52 log2 normalized intensity
7,GGCATTAATTCTTCTTTGAAAGTTTGGTGGGCCTAGGGAGATTAGAGTATCGGTCGA,2.23 log2 normalized intensity
8,GGCTTCTGGACTATGCCTTGAACTTTAAGGGCCTAGGGAGATTAGAGTATCGGTCGA,2.21 log2 normalized intensity
9,AACGGCCCAGGGTTAGAGGATGACCTTCCCGCCTAGGGAGATTAGAGTATCGGTCGA,2.99 log2 normalized intensity
10,ATGCAAAGCCCTGGCTGACCTTTAGCCTGGGCCTAGGGAGATTAGAGTATCGGTCGA,6.54 log2 normalized intensity
11,GCATCAGGGTCCACAAGGGTTTAAATCTGAGCCTAGGGAGATTAGAGTATCGGTCGA,1.03 log2 normalized intensity
12,GACCTCTGCCCTTCCACCCACTTTATCTTCGCCTAGGGAGATTAGAGTATCGGTCGA,3.26 log2 normalized intensity
13,ATAGTTGACCCTTGAACAATGTGGGGGTCGGCCTAGGGAGATTAGAGTATCGGTCGA,3.7 log2 normalized intensity
14,CTTTTCTGCTTTTGGAATTTGACCTCATTTGCCTAGGGAGATTAGAGTATCGGTCGA,6.91 log2 normalized intensity
15,AGAACAAACAATGGTTTGGGACAAAGTTTGGCCTAGGGAGATTAGAGTATCGGTCGA,0.489 log2 normalized intensity
16,GGCGCCGCTCTGAGTGACCTTTCACCCGCGGCCTAGGGAGATTAGAGTATCGGTCGA,6.81 log2 normalized intensity
17,CCCTCCCCTCCCCCCACTCAAAATAGGAGTGCCTAGGGAGATTAGAGTATCGGTCGA,4.52 log2 normalized intensity
18,CAGATCCAGTGGACTCTCTGTTTGATCAGCGCCTAGGGAGATTAGAGTATCGGTCGA,1.51 log2 normalized intensity
19,GTGGTCCTAAGACTGACCTTTGATCATTTGGCCTAGGGAGATTAGAGTATCGGTCGA,8.56 log2 normalized intensity
20,AGGCTGGGGCCCCATCGACCTTTGCTCCCGGCCTAGGGAGATTAGAGTATCGGTCGA,9.6 log2 normalized intensity
21,CGCTCCCCTCCCCCACCCGCGGTCCGTCCCGCCTAGGGAGATTAGAGTATCGGTCGA,5.86 log2 normalized intensity
22,CCGCAGTGGGAGAGCAAGGGTCAAGGGTCAGCCTAGGGAGATTAGAGTATCGGTCGA,6.65 log2 normalized intensity

row,Sequence,binding signal
1,TGTGTTTCCACAAACACAGATCAGATATGAGCCTAGGGAGATTAGAGTATCGGTCGA,-0.462 log2 normalized intensity
2,CGGTCAGCTGCTTGACTTAGTACATGGCCTGCCTAGGGAGATTAGAGTATCGGTCGA,0.557 log2 normalized intensity
3,CTCACAGAGTGGAGTCTTCCGTTTGATAGAGCCTAGGGAGATTAGAGTATCGGTCGA,-0.436 log2 normalized intensity
4,CTTACTTGGCATCATCAAACAAGATTTATCGCCTAGGGAGATTAGAGTATCGGTCGA,-0.732 log2 normalized intensity
5,AGCAGATGGCCAGCCTTTGGACTTTGAACTGCCTAGGGAGATTAGAGTATCGGTCGA,10.7 log2 normalized intensity
6,TGTCTCTGGTCAGGGAGGGCTTTAGAATGTGCCTAGGGAGATTAGAGTATCGGTCGA,1.01 log2 normalized intensity
7,TGACCTTGCAGTGGCAAGGCAAAAGAGACAGCCTAGGGAGATTAGAGTATCGGTCGA,1.17 log2 normalized intensity
8,GGTCAGAAAAAGCTGACGCCCCACCCCCTCGCCTAGGGAGATTAGAGTATCGGTCGA,5.94 log2 normalized intensity
9,AATACGACCTTTGGACAGGGTGACGTCATTGCCTAGGGAGATTAGAGTATCGGTCGA,6.27 log2 normalized intensity
10,TTTGAAAGAAAGAGACCTTTACCCTGACCTGCCTAGGGAGATTAGAGTATCGGTCGA,3.55 log2 normalized intensity
11,CCTTTGGTCTAAACCTACTTAGATCAAGATGCCTAGGGAGATTAGAGTATCGGTCGA,-0.394 log2 normalized intensity
12,TTTTCCACCCTCCCCTCCCCCTCCTCCCCTGCCTAGGGAGATTAGAGTATCGGTCGA,7.13 log2 normalized intensity
13,AGGAGGAGGTTCCTGGAACTCTGACCTTTGGCCTAGGGAGATTAGAGTATCGGTCGA,5.97 log2 normalized intensity
14,CAAAGGTCATAATTTGATCCAGTGTGCAAAGCCTAGGGAGATTAGAGTATCGGTCGA,3.35 log2 normalized intensity
15,CTGGTGTGCTTTCTGTCCTCTCAAAGTCCAGCCTAGGGAGATTAGAGTATCGGTCGA,3.7 log2 normalized intensity
16,TCATTTCAGCCTTAACTCAAAAGGCCAAAGGCCTAGGGAGATTAGAGTATCGGTCGA,-0.978 log2 normalized intensity
17,TCCTTTTGACCACAGTTATCTCCCCAGCTTGCCTAGGGAGATTAGAGTATCGGTCGA,2.47 log2 normalized intensity
18,ACTTGTTCCCTGTCGCTATCTTATCTGGGCGCCTAGGGAGATTAGAGTATCGGTCGA,1.62 log2 normalized intensity
19,ACCCTTTGAGTCCTTCATGGCTACCCTTCAGCCTAGGGAGATTAGAGTATCGGTCGA,0.859 log2 normalized intensity
20,TGTCACACACAGACTTGGGTTCAAAGAGCAGCCTAGGGAGATTAGAGTATCGGTCGA,3.94 log2 normalized intensity
21,GATTGACTCAGGCATTCTGACCTTTGTCTCGCCTAGGGAGATTAGAGTATCGGTCGA,7.05 log2 normalized intensity
22,CTCACATGAGCTAGAGCTCGTGTCATCTCTGCCTAGGGAGATTAGAGTATCGGTCGA,-0.899 log2 normalized intensity

row,Sequence,binding signal
1,TTTGTTGCCTCTTTTCTGCTTTTGGAATTTGCCTAGGGAGATTAGAGTATCGGTCGA,2.71 log2 normalized intensity
2,TAGGTTATCTTTGGAGAATGCCTTTTGTGTGCCTAGGGAGATTAGAGTATCGGTCGA,2.15 log2 normalized intensity
3,TTGACCTTCGAACCCTTGCCATTTACATCAGCCTAGGGAGATTAGAGTATCGGTCGA,5.38 log2 normalized intensity
4,TTCACCTTTCGCCCTTTGTCCTATGACTCTGCCTAGGGAGATTAGAGTATCGGTCGA,4.63 log2 normalized intensity
5,AGATAGCATTCCAAGAGAGCAAAGTGCTTTGCCTAGGGAGATTAGAGTATCGGTCGA,0.587 log2 normalized intensity
6,GTACTTTGTACATGGGAATAGACATTCCAGGCCTAGGGAGATTAGAGTATCGGTCGA,2.04 log2 normalized intensity
7,TTTTTTTTCTTAATTGCCCTTTGCCCTTTGGCCTAGGGAGATTAGAGTATCGGTCGA,8.54 log2 normalized intensity
8,CCCCCCACCCCACACACACACAGCATTCCAGCCTAGGGAGATTAGAGTATCGGTCGA,5.05 log2 normalized intensity
9,ATAAGGGGCAGCAAACCTACCTGAACTTTGGCCTAGGGAGATTAGAGTATCGGTCGA,3.07 log2 normalized intensity
10,GTCTGTTGACCTTTGGCCAAGGGCAGTGTTGCCTAGGGAGATTAGAGTATCGGTCGA,6.71 log2 normalized intensity
11,CTATGGAACATGGACTTTGAACCTCTCTTCGCCTAGGGAGATTAGAGTATCGGTCGA,8.15 log2 normalized intensity
12,TTCTGTTCAATGGTGCTTTTGATATTGTTGGCCTAGGGAGATTAGAGTATCGGTCGA,2.06 log2 normalized intensity
13,ACCACCTTCCCCCATCCCCAACAAAGCTCTGCCTAGGGAGATTAGAGTATCGGTCGA,4.7 log2 normalized intensity
14,GGCTATACAATTCCAGCAAGGATGGGGGCAGCCTAGGGAGATTAGAGTATCGGTCGA,-0.832 log2 normalized intensity
15,TGTCATCTAGACCTGGACTTGAAGCCAGACGCCTAGGGAGATTAGAGTATCGGTCGA,-0.168 log2 normalized intensity
16,CTCTGAGATTCGGTGAGGGATTGTTTAGGTGCCTAGGGAGATTAGAGTATCGGTCGA,0.957 log2 normalized intensity
17,AGTGGAGAAATAACATTAATGGAAATGCCTGCCTAGGGAGATTAGAGTATCGGTCGA,-0.84 log2 normalized intensity
18,ACCTTTGACCTGGTACTATGACCTTTCACCGCCTAGGGAGATTAGAGTATCGGTCGA,7.01 log2 normalized intensity
19,GGAAGTCCAGCATTCTTTTCCCCATACCAGGCCTAGGGAGATTAGAGTATCGGTCGA,1.33 log2 normalized intensity
20,GGAATGTCTGACCAACCTGTCCAAAGGTCAGCCTAGGGAGATTAGAGTATCGGTCGA,7.66 log2 normalized intensity
21,TGTGATGTGAAGAGTGTGGACTTTCACCTCGCCTAGGGAGATTAGAGTATCGGTCGA,8.12 log2 normalized intensity
22,TGCTCAGGGAGAAGCAAATATGTGTCCTCTGCCTAGGGAGATTAGAGTATCGGTCGA,0.314 log2 normalized intensity

row,Sequence,binding signal
1,GTGGGAGAGCAAGGGTCAAGGGTCATTTGTGCCTAGGGAGATTAGAGTATCGGTCGA,6.7 log2 normalized intensity
2,CACCTGTGTCAACATGGACTTTGTTGTTTGGCCTAGGGAGATTAGAGTATCGGTCGA,4.33 log2 normalized intensity
3,ATACGATAATGTCAAACATCTTATATCAACGCCTAGGGAGATTAGAGTATCGGTCGA,0.675 log2 normalized intensity
4,TAGGAGACTGTCTTAGGAAAGAACAGGTCAGCCTAGGGAGATTAGAGTATCGGTCGA,1.14 log2 normalized intensity
5,GGAAACTCCATTTCCTTCTAGCTCCCCAATGCCTAGGGAGATTAGAGTATCGGTCGA,3.53 log2 normalized intensity
6,TCCCCACCCCCAACTTCCCCAACCCTTGCAGCCTAGGGAGATTAGAGTATCGGTCGA,6.3 log2 normalized intensity
7,GTCTCTCAGGCACAGCTCGACCTTTGACCTGCCTAGGGAGATTAGAGTATCGGTCGA,10.1 log2 normalized intensity
8,CATGCTCTTGGAATGTTGAACCTTTCTTTGGCCTAGGGAGATTAGAGTATCGGTCGA,2.64 log2 normalized intensity
9,TATGTGATCAGATGTGGACAATCATTGTGCGCCTAGGGAGATTAGAGTATCGGTCGA,1.53 log2 normalized intensity
10,TAGACCAGCCAATTCTACTGGAAGTAGGTAGCCTAGGGAGATTAGAGTATCGGTCGA,0.854 log2 normalized intensity
11,ACTTTGACCTTGGCACTGAAGAATGTCTAAGCCTAGGGAGATTAGAGTATCGGTCGA,1.8 log2 normalized intensity
12,AGAGCTCAGAAGCCACCAGTGCAAATATAAGCCTAGGGAGATTAGAGTATCGGTCGA,-0.972 log2 normalized intensity
13,TAGTAGGGTCAAAGTCTGGATCCGTTAACAGCCTAGGGAGATTAGAGTATCGGTCGA,4.3 log2 normalized intensity
14,GCCCCTGGCTGGGCCCTGACCTCAAGTGACGCCTAGGGAGATTAGAGTATCGGTCGA,1.91 log2 normalized intensity
15,AATATTCTGGCTTCTCGTGAGTATTTTTTCGCCTAGGGAGATTAGAGTATCGGTCGA,0.954 log2 normalized intensity
16,CAAACTTCTCCACTCTTCATAATTACCATTGCCTAGGGAGATTAGAGTATCGGTCGA,0.957 log2 normalized intensity
17,GGTGAACTTTGAGACTATCCTTGGACCGCAGCCTAGGGAGATTAGAGTATCGGTCGA,2.51 log2 normalized intensity
18,AGTGCGATGATCATGGCTCACTGCACCTTGGCCTAGGGAGATTAGAGTATCGGTCGA,0.629 log2 normalized intensity
19,GGCCTTGGGCCACCTGAGACAGTTTATGCCGCCTAGGGAGATTAGAGTATCGGTCGA,-0.994 log2 normalized intensity
20,ACTTTGGACCTTTGTGTGTGTGTGTGTGTGGCCTAGGGAGATTAGAGTATCGGTCGA,3.6 log2 normalized intensity
